# Test results published in PubChem BioAssay AID720532 (National Center for Advancing Translational Sciences (NCATS), 2013).
# Where “and” joins values, the source holds several entries; their conditions need not be identical. Equal entries are not always repeated. In all, about 18,000 compounds went through this assay and about 1,200 (6.7%) were called active. Another 16% or so got no clear call; they are omitted. Shown is part of a subset that was picked to be rich in actives. Unmarked numbers belong to inactive results. Calls follow the shape of the full dose curve; tested in HEK293 cells.
# Test: qHTS for Inhibitors of binding or entry into cells for Marburg Virus
# Conditions: Marburg virus pseudotype entry/binding inhibition, cell-based; series mostly up to 49.2 µM; activity change, negative = inhibition: at the top concentration
# % is scaled to controls: 0 for no effect and ±100 for the full control effect; potency is read from the fitted curve at half-maximal effect.
Structure (SMILES),"activity change, negative = inhibition",Potency
O=S1(=O)CC(O)c2cc(Br)ccc2N1Cc1cccc(F)c1 (configuration not stated),25.4%,
C/C=C/C1=C(C(=O)O)N2C(=O)[C@@H](NC(=O)[C@H](N)c3ccc(O)cc3)[C@H]2SC1,33.3%,
CC12C=C(C=Cc3ccc(F)cc3)C(C)(C1)C(c1ccc(F)cc1)CC2=O (configuration not stated),8.67% [at 8.59 µM],
NNc1nnc(Cc2ccncc2)c2ccccc12,,11.2 µM (active)
C1CC[C@H]([C@@]23C[C@H](C[C@H]4CCCN[C@H]42)[C@@H]2CCCCN2C3)NC1,,12.6 µM (active)
c1ccc(CCCCN2CCC(c3ccccc3)CC2)cc1,,14.1 µM (active)
COCOc1cc(OC)ccc1C(=O)/C=C/c1ccc([N+](=O)[O-])cc1,3.69%,
CCC(C)(C)N=C(NC#N)Nc1cccnc1,19.6%,
COc1ccc([C@]23Cc4ccccc4[C@H](O2)c2c(c4ccc(OC)cc4oc2=O)O3)cc1,-9.62% [at 8.59 µM],
COc1cc(Nc2nccc(-c3cnn4ncccc34)n2)cc(OC)c1,,3.53 µM (active)
CCOC(=O)CN1C(=O)N[C@@H](c2ccc(Br)cc2)C(C(C)=O)=C1C,-0.139%,
CC/C=C\C/C=C\C/C=C\C/C=C\C/C=C\C/C=C\CCC(=O)NCCc1ccc(O)c(O)c1,11.2%,
COc1ccc2c(c1)CO[C@H]([C@H](O)CBr)[C@H]2C=Cc1ccccc1,-15.4% [at 8.59 µM],
CC1=C2[C@@H](O)[C@H]([C@@H](C)C(=O)NCCC(C)C)CC[C@@]2(C)C=CC1=O,12.8%,
c1ccc(CN2CCN(Cc3ccc4c(c3)CN(Cc3c[nH]c5ccccc35)CCO4)CC2)nc1,,10 µM (active)
C=CCCN(Cc1ccccc1)S(=O)(=O)c1ccccc1Br,-6.66%,
COc1ccc2[nH]cc(CCNc3ncnc4ccc(-c5ccccc5CN(C)C)cc34)c2c1,,10 µM (active)
O=C(Nc1cc(C(=O)Nc2ccc(S(=O)(=O)O)cc2)cc(C(=O)Nc2ccc(S(=O)(=O)O)cc2)c1)Nc1cc(C(=O)Nc2ccc(S(=O)(=O)O)cc2)cc(C(=O)Nc2ccc(S(=O)(=O)O)cc2)c1,-1.03%,
C=C[C@](C)(O)CCC1C(=C)CCC2[C@@](C)(CO)CCC[C@@]12C (some centres not stated),1.45%,
CCN1C(=NCc2cc(OC)c(OC)c(OC)c2)NC(c2cccc(C(F)(F)F)c2)C(C(=O)OC)=C1C (configuration not stated),12.8% [at 8.59 µM],
CC[C@]1(O)C(=O)OCc2c1cc1n(c2=O)Cc2cc3ccccc3nc2-1,,2.82 µM (active)
COC(=O)c1cc(C(=O)OC)n2ccc3cc(OC)c(OC)cc3c12,51.8% [at 8.59 µM],
CC1(C)O[C@@H](C(O)(c2ccccc2)c2ccccc2)[C@H](C(O)(c2ccccc2)c2ccccc2)O1,-19% [at 8.59 µM],
Cc1cc2oc(=O)cc(CN(C)Cc3ccccc3)c2cc1Cl,32.3%,
O=C(c1ccc(F)cc1)C1CCN(CCCCc2ccccc2)CC1,,15.8 µM (active)
CC[C@H](C)[C@H](NC(=O)[C@H](CCCNC(=N)N)NC(=O)[C@H](CCCNC(=N)N)NC(=O)[C@H](CC(C)C)NC(=O)[C@H](Cc1ccccc1)NC(=O)CNC(=O)CNC(=O)[C@@H](N)Cc1ccc(O)cc1)C(=O)N[C@@H](CCCNC(=N)N)C(=O)N1CCC[C@H]1C(=O)N[C@@H](CCCCN)C(=O)N[C@@H](CC(C)C)C(=O)N[C@@H](CCCCN)C(=O)N[C@@H](Cc1c[nH]c2ccccc12)C(=O)N[C@@H](CC(=O)O)C(=O)N[C@@H](CC(N)=O)C(=O)N[C@@H](CCC(N)=O)C(=O)O,5.11%,

Structure (SMILES),"activity change, negative = inhibition",Potency
Oc1ccc(-c2c(-c3ccccc3)nn3c(C(F)(F)F)cc(C(F)(F)F)nc23)cc1,2.41%,
CCOC(=O)Cn1c(=O)sc2cccc(Cl)c21,17.7%,
CCOC(=O)CN1C(=O)NC(c2cccs2)C(C(=O)OC)=C1C (configuration not stated),-16.9% [at 8.59 µM],
O=C(O)C1CCN(c2ncnc3ccc(-c4ccccc4C(F)(F)F)cc23)CC1,,112 µM (active)
O=c1cc(-c2ccc(O)cc2)oc2c(-c3cc(-c4cc(=O)c5c(O)cc(O)cc5o4)ccc3O)c(O)ccc12,19.1%,
CC(C)(C)OC(=O)N1CCC(C(=O)Nc2cccc(C(=O)NCCc3ccccc3)c2)CC1,27.7%,
Cc1cccc(CN2CCN(C3CN(Cc4cn(Cc5ccccc5F)nn4)S(=O)(=O)C3)CC2)c1 (configuration not stated),7.53%,
N#Cc1ccc2c(c1)C[C@]1(CCCCN3C(=O)c4ccccc4C3=O)OC3=C(C(=O)OC4(CCCCC4)C3)[C@H]2O1,9.87% [at 8.59 µM],
C=CCC(C)(O)c1ccco1 (configuration not stated),0.192%,
CN1CCCC1CCO[C@@](C)(c1ccccc1)c1ccc(Cl)cc1 (some centres not stated),,10 µM (active)
NNc1nnc(NN)c2ccccc12,34.2%,
CC(C)[C@H]1COCCS(=O)(=O)N1Cc1ccccc1-c1cccc2c1sc1ccccc12,-18.2%,
CCCN(CCc1ccccc1)C1CCc2c(O)cccc2C1 (configuration not stated),,35.5 µM (active)
COc1ccc(-c2nc3c(c4c2C[C@H](c2ccccc2)OC4)CN(C(=O)c2ccco2)CC3)c(C)c1,13.2% [at 8.59 µM],
O=S1(=O)CC(N2CCN(CCO)CC2)CN1C1CCCC1 (configuration not stated),20.9%,
COC(=O)Nc1nc2ccc(Oc3ccc(NC(=O)Nc4cccc(Cl)c4)cc3)cc2[nH]1,,4.99 µM (active)
CCOC(=O)C1C/C(=C\C(C)=O)c2cccc(C(F)(F)F)c2O1 (configuration not stated),6.48%,
CCCN(C/C=C/I)C1CCc2ccc(O)cc2C1 (configuration not stated),-4.11%,
C=C(C)C(=O)c1ccc(F)cc1,11.7%,
C[C@H]1C/C=C/[C@@H]2[C@@H]3O[C@]3(C)[C@@H](C)[C@H]3[C@H](Cc4ccccc4)NC(=O)[C@]32OC(=O)O/C=C/[C@](C)(O)C1=O,,0.251 µM (active)
Cc1c(S(=O)(=O)O)oc2c1C(=O)C(=O)c1c-2ccc2c1CCCC2(C)C,1.1%,
C[C@H]1CCC[C@@]2(C)CCCC[C@]12O,-16%,
COC(=O)[C@H]1[C@@H](c2ccccc2)NC(=O)O[C@@H]1C,55.5% [at 8.59 µM],
CC[C@H](C)[C@H](NC(=O)[C@H](Cc1ccc(O)cc1)NC(=O)[C@@H](NC(=O)[C@H](CCCN=C(N)N)NC(=O)[C@@H](N)CC(=O)O)C(C)C)C(=O)N[C@@H](Cc1cnc[nH]1)C(=O)N1CCC[C@H]1C(=O)N[C@@H](Cc1ccccc1)C(=O)O,2.69%,
COC(=O)[C@@]1(C=C[C@@H](C)[C@H](OC)c2ccccc2Br)[C@@H]2Oc3ccccc3[C@@H]21,4.01% [at 8.59 µM],
Clc1ccc(C(Cn2ccnc2)OCc2ccsc2Cl)c(Cl)c1 (configuration not stated),7.18%,

Structure (SMILES),"activity change, negative = inhibition",Potency
C[C@H](CO)NS(=O)(=O)c1ccc(Br)cc1F,inactive,
Cc1ccccc1-c1ccc(C(=O)O)s1,50.9% [at 107 µM],
CCCCCC(=O)N1C[C@@H](O)[C@H](n2cc(C3CC3)nn2)C[C@H]1c1ccc(OC)cc1,-17.1%,
CN(Cc1ccccc1F)c1cc2c(c3c1ccn3C)C1CCC2O1 (configuration not stated),19.5%,
COCCN1C(=O)N[C@@H](c2ccccc2)C(C(=O)OC)=C1C,-6.89%,
CC(C)[C@@H](CC(=O)N[C@@H]1CCNC[C@H]1C(=O)N[C@H](CC(=O)N[C@@H](CCC(=O)O)CC(=O)O)Cc1ccccc1)NC(=O)C[C@H](CO)NC(=O)[C@@H]1CNCC[C@H]1N,1.1%,
COc1cccc([C@H](O)Cn2cc(-c3ccc(CON=C(C)C)cc3)nn2)c1,7.92% [at 8.59 µM],
Cc1cccc([C@H]2[C@@H]3C=CC[C@@H](C)[C@@H]3C(=O)N2Cc2ccccc2)c1,-5.81%,
O=C(O)CCCc1ccccc1,inactive,
COC(=O)C/C=C/[C@@H](C)[C@H](NC(=O)OCC(Cl)(Cl)Cl)c1ccccc1,-18.3%,
CC(C)(C)Nc1oc(-c2ccccc2)nc1C=Cc1ccccc1,3.65% [at 8.59 µM],
CC(=O)OC[C@H]1O[C@H](C#Cc2ccccc2)C=C[C@@H]1OC(C)=O,21% [at 8.59 µM],
CCCN(C/C=C\I)[C@@H]1CCc2cccc(O)c2C1,,25.1 µM (active)
CC(=O)OC[C@H]1O[C@@H](O[C@H]2[C@H](O)[C@@H](OC(=O)c3ccccc3C(=O)O)[C@H](O)O[C@@H]2COC(C)=O)[C@H](O)[C@@H](OC(=O)c2ccccc2C(=O)O)[C@@H]1O,,3.55 µM (active)
CCOC(=O)[C@@]12C3[C@@H](CCN3C(=O)N[C@@H]1c1ccccc1)[C@@H]2C (some centres not stated),-11.3% [at 8.59 µM],
CCOC(=O)CN1C(=O)NC(CCc2ccccc2)C(C(C)=O)=C1C (configuration not stated),3.64% [at 8.59 µM],
COc1cccc(CC(=O)N2CCc3nc(COc4ccccc4)c4c(c3C2)CO[C@@H](C)C4)c1,-8.64% [at 8.59 µM],
CCN(CC)CCCC(C)Nc1ccnc2cc(Cl)ccc12 (configuration not stated),,10 µM (active) and 5.01 µM (active)
Cc1ccc(-c2ccc(C(=O)N3CCc4nnc(CNC(=O)c5ccccc5)n4CC3)cc2)cc1,-24%,
CN1CCC(n2cnc(-c3ccc(F)cc3)c2-c2ccnc(N)n2)CC1,,17.7 µM (active)
CC1C(=O)N(Cc2cn(Cc3ccco3)nn2)CCS(=O)(=O)N1Cc1ccc(-c2cccc(CO)c2)cc1 (configuration not stated),-18.8%,
CC[C@H]1C[C@H](C=CCC(C(=O)OC)C(=O)OC)OP(=O)(OC)O1 (some centres not stated),30.3%,
CCOC(OCC)OCC,4.67%,
Nc1ncnc2c1ncn2C1CC(O)C(CO)O1 (configuration not stated),11.5%,
C[C@@]12CC[C@H]3[C@@H](CC[C@]4(O)C[C@H](O)CC[C@@]34C=O)[C@]1(O)CC[C@@H]2C1=CC(=O)OC1,,1 µM (active)
